Among the data in PubChem BioAssay (EPA / NIEHS) are outcome and AC50 values, retold here.

Values joined by “and” are separate entries in the source; they are usually repeats but may differ in a detail not shown here. Equal entries are not always repeated. Results filed as inconclusive are left out. The source holds several records for some structures; these can differ, active in one and inactive in another. Active and inactive are the calls of the source. Rule for the calls, unless noted: active = hit-call score of the fitted dose curve at least 0.9, where 1 is the maximum; inactive = score below 0.9.

For assay [1], the target named is Nucleoli Translocation, AR (gene 367) (UniProt P10275). The assay can be described thus: UPITT_HCI_U2OS_AR_TIF2_Nucleoli_Antagonist: University of Pittsburgh U2OS Androgen Receptor-Transcriptional Intermediary Factor 2 (AR-TIF2) Antagonism High Content Imaging Assay for Nucleoli Translocation (AID 2283997; active = hit-call score of the fitted dose curve at least 0.9, where 1 is the maximum). The essentials: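 Measured quantity was AR-RFP fluorescence localized to nucleoli in engineered U2OS cells also bearing TIF2-GFP, acquired on automated high-content imagers. Primary testing used 20 uM compound; actives were confirmed in triplicate wells.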
Sequence of Nucleoli Translocation, AR (gene 367) (P10275 whole entry, looked up): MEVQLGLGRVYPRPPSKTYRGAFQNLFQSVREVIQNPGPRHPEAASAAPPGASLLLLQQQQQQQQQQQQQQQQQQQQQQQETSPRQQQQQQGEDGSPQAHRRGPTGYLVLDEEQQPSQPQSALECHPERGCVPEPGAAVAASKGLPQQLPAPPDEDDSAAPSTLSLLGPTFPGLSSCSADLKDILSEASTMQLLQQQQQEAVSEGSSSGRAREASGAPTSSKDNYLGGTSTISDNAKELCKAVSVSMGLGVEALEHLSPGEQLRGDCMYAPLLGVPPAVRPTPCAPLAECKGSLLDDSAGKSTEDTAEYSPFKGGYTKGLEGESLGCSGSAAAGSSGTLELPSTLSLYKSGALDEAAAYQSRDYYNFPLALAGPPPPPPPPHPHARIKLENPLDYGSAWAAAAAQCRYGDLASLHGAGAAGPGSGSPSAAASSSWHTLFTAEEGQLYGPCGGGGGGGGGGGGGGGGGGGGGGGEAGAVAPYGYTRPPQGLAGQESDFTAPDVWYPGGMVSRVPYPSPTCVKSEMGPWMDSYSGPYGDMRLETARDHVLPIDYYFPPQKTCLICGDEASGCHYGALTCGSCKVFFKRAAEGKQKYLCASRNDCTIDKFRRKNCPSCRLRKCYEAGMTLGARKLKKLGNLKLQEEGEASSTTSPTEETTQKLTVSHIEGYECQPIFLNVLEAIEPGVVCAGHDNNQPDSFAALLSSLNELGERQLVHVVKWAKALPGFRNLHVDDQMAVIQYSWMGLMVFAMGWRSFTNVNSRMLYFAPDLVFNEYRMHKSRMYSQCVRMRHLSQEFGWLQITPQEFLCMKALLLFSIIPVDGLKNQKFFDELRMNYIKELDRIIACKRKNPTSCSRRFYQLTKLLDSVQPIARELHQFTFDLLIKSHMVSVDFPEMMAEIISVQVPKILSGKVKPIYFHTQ

The target is the same in assay [2]. Description: UPITT_HCI_U2OS_AR_TIF2_Nucleoli_Agonist: University of Pittsburgh U2OS Androgen Receptor-Transcriptional Intermediary Factor 2 (AR-TIF2) Agonism High Content Imaging Assay for Nucleoli Translocation (AID 2283998; active = hit-call score of the fitted dose curve at least 0.9, where 1 is the maximum). The method, boiled down:
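U2OS cells expressing RFP-tagged human AR and GFP-tagged TIF2; red fluorescence in nucleoli quantified by high-content imaging. Primary screen at 20 uM final (0.2% DMSO); concentration-response 0.195–50 uM (0.5% DMSO), fitted upward versus DMSO.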

Assay [3] addresses Ratio of Nucleoli Translocation and Cytoplasm, AR (gene 367) (UniProt P10275). Description: UPITT_HCI_U2OS_AR_TIF2_Nucleoli_Cytoplasm_Ratio_Antagonist: University of Pittsburgh U2OS Androgen Receptor-Transcriptional Intermediary Factor 2 (AR-TIF2) Antagonism High Content Imaging Assay for Ratio of Nucleoli Translocation and Cytoplasm (AID 2283999; active = hit-call score of the fitted dose curve at least 0.9, where 1 is the maximum;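 note: antagonists lower the DHT-driven ratio of nucleolar to cytoplasmic red signal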). The method, boiled down:
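U2OS cells expressing RFP-tagged human AR and GFP-tagged TIF2; compounds tested at 20 uM final (0.2% DMSO) in primary screen, 0.195–50 uM (0.5% DMSO) for concentration response. Readout: nucleolar-to-cytoplasmic red fluorescence ratio by high-content imaging, fitted relative to DHT.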

Assay [4] has the same target. The assay can be described thus: UPITT_HCI_U2OS_AR_TIF2_Nucleoli_Cytoplasm_Ratio_Agonist: University of Pittsburgh U2OS Androgen Receptor-Transcriptional Intermediary Factor 2 (AR-TIF2) Agonism High Content Imaging Assay for Ratio of Nucleoli Translocation and Cytoplasm (AID 2284000; active = hit-call score of the fitted dose curve at least 0.9, where 1 is the maximum;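 note: hits raise the red nucleolar to cytoplasm ratio above vehicle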). The essentials: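 Read-out first: nucleolar-to-cytoplasm ratio of red (AR-RFP) signal, quantified by high-content imaging in U2OS cells co-expressing TIF2-GFP. Activity is scored as signal increase over DMSO. Single-point screening used 20 uM final (0.2% DMSO).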

A short description of assay [5]: CCTE_Harrill_HTTr_Viability_MCF7: CCTE's 6-hour Cell Viability Assessment for the High-Throughput Transcriptomics (HTTr) Platform, in MCF-7 cells cultured in DMEM + 10% fetal bovine serum, Harrill Lab (AID 2284010). The essentials:
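Membrane integrity was scored by high-content imaging of propidium iodide dye exclusion after a 6 h exposure across an eight-point dilution series. Data were fitted bidirectionally relative to DMSO as negative control and baseline.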

Assay [6] is described as follows: CCTE_Harrill_HTTr_Apoptosis_MCF7: CCTE's 6-hour Apoptosis Assessment for the High-Throughput Transcriptomics (HTTr) Platform, in MCF-7 cells cultured in DMEM + 10% fetal bovine serum, Harrill Lab (AID 2284011). The method, boiled down:
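MCF-7 cells in DMEM + 10% FBS exposed 6 h to chemicals over an eight-point dilution series. Caspase-3/7 activation imaged by high-content CellEvent Green staining; fitted bidirectionally versus DMSO.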

Assay [7] can be described thus: CCTE_Simmons_MITO_basal_resp_rate: CCTE's HepG2 Seahorse XF Respirometric Screening Assay at Basal Respiratory State, Simmons Lab (AID 2284001). As to conditions: actives raise or lower the signal. The method, boiled down: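 HepG2 respirometry; 7-pt titration 125 nM–100 uM final; kinetic OCR at 6 min intervals for 72 min; n=3 biological, technical singles; DMSO baseline, gain or loss fit; fenpyroximate (decrease) and 2,4-DNP (increase) controls.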

Assay [8] is described as follows: CCTE_Simmons_MITO_max_resp_rate: CCTE's HepG2 Seahorse XF Respirometric Screening Assay at Maximal Respiratory State [uncoupled], Simmons Lab (AID 2284002). The settings on record: actives raise or lower the signal. The method, boiled down:
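HepG2 oxygen consumption measured on Seahorse XF after FCCP uncoupling, following test compound injection; 7 concentrations from 125 nM to 100 uM final. Readings every 6 min over 72 min, three biological replicates; bidirectional fit versus DMSO.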

Assay [9] can be described thus: CCTE_Simmons_MITO_inhib_resp_rate: CCTE's HepG2 Seahorse XF Respirometric Screening Assay at Inhibited Respiratory State [full ETC block], Simmons Lab (AID 2284006). As to conditions: actives raise or lower the signal. The essentials:
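HepG2 cells on Seahorse XF96; oxygen consumption measured after test compound, then FCCP, then rotenone/antimycin A injections over 72 min. Test chemicals at 7 concentrations, 125 nM–100 uM final. OCR fitted bidirectionally versus DMSO.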

Assay [10] can be described thus: CCTE_Shafer_MEA_acute_spike_number: CCTE's Neural Acute Assay for Total Number of Spikes, Shafer Lab (AID 2284008).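 For AC50: curve fitted for decrease in spike count so AC50 reflects inhibitors.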 The method, boiled down:
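Rat primary cortical neurons on 48-well MEA plates, DIV 13 or 15, at 37 C. 40 min baseline then 40 min with compound (0.03-40 uM); spikes detected at 8x rms noise, expressed as percent change from baseline.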

Assay [11] is described as follows: CCTE_Shafer_MEA_acute_firing_rate_mean: CCTE's Neural Acute Assay for Mean Firing Rate, Shafer Lab (AID 2284009).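 Note: analyzed for loss of signal so actives lower firing rate relative to DMSO.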 The method, boiled down:
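Percent change in well-mean firing rate was derived from extracellular spikes detected at 8x rms noise (300-5000 Hz band-pass) before and after a 40-min compound exposure. Cultures were primary rat cortical neurons, tested at 0.03-40 uM.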

A short description of assay [12]: CCTE_Harrill_HTTr_CellCount_MCF7: CCTE's Cell Proliferation Assessment for the High-Throughput Transcriptomics (HTTr) Platform, Harrill Lab (AID 2284012; active = hit-call score of the fitted dose curve at least 0.9, where 1 is the maximum;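 note: cells exposed to compound for six hours; intended direction is loss of nuclei count meaning fewer cells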). The method, boiled down:
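MCF-7 cells were exposed for 6 h to an eight-point dilution series; Hoechst-labeled nuclei were counted by high content imaging. Curves were fitted bidirectionally against DMSO as negative control and baseline, with signal loss indicating reduced cell count.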

Assay [13] is described as follows: CCTE_Harrill_HTTr_Viability_PRF_DMEM_24hr: (Pilot) CCTE's 24-hour Cell Viability Assessment for the High-Throughput Transcriptomics (HTTr) Platform, in MCF-7 cells cultured in phenol red-free DMEM + 10% charcoal-stripped fetal bovine serum, Harrill Lab (AID 2283980). The method, boiled down: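 MCF-7 cells in phenol red-free DMEM with 10% charcoal-stripped FBS, eight-point dilution series, 24 h exposure. Membrane integrity by propidium iodide exclusion with high content imaging; bidirectional fit vs DMSO.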

A short description of assay [14]: CCTE_Harrill_HTTr_Apoptosis_DMEM_6hr: (Pilot) CCTE's 6-hour Apoptosis Assessment for the High-Throughput Transcriptomics (HTTr) Platform, in MCF-7 cells cultured in DMEM + 10% fetal bovine serum, Harrill Lab (AID 2283981). The method, boiled down: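 Caspase-3/7 activation read by high content imaging with CellEvent Caspase 3/7 Green in MCF-7 cells (DMEM + 10% FBS), 6 h after dosing; eight-point dilution series. Bidirectional fitting relative to DMSO baseline.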

Assay [15] is described as follows: CCTE_Harrill_HTTr_Apoptosis_DMEM_12hr: (Pilot) CCTE's 12-hour Apoptosis Assessment for the High-Throughput Transcriptomics (HTTr) Platform, in MCF-7 cells cultured in DMEM + 10% fetal bovine serum, Harrill Lab (AID 2283982). The essentials:
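MCF-7 cells in DMEM + 10% FBS, exposed 12 h to an eight-point dilution series; caspase-3/7 activation imaged with CellEvent Green. Bidirectional fit versus DMSO.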

The nature of assay [16]: CCTE_Harrill_HTTr_Apoptosis_DMEM_24hr: (Pilot) CCTE's 24-hour Apoptosis Assessment for the High-Throughput Transcriptomics (HTTr) Platform, in MCF-7 cells cultured in DMEM + 10% fetal bovine serum, Harrill Lab (AID 2283983). The essentials: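 MCF-7 cells in DMEM + 10% FBS, eight-point dilution series, 24 h exposure. Caspase-3/7 activation imaged by high-content imaging with CellEvent Caspase 3/7 Green. Bidirectional curve fitting against DMSO baseline.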

Assay [17] in a line: CCTE_Harrill_HTTr_Apoptosis_PRF_DMEM_6hr: (Pilot) CCTE's 6-hour Apoptosis Assessment for the High-Throughput Transcriptomics (HTTr) Platform, in MCF-7 cells cultured phenol red-free DMEM + 10% charcoal-stripped fetal bovine serum, Harrill Lab (AID 2283984). The essentials: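 MCF-7 cells in phenol red-free DMEM + 10% charcoal-stripped FBS, eight-point dilution series, 6 h exposure. Caspase-3/7 activation imaged by high-content imaging with CellEvent Caspase 3/7 Green; bidirectional fit versus DMSO baseline.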

Assay [18] is described as follows: CCTE_Harrill_HTTr_Apoptosis_PRF_DMEM_12hr: (Pilot) CCTE's 12-hour Apoptosis Assessment for the High-Throughput Transcriptomics (HTTr) Platform, in MCF-7 cells cultured in phenol red-free DMEM + 10% charcoal-stripped fetal bovine serum, Harrill Lab (AID 2283985). The method, boiled down: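 MCF-7 cells in phenol red-free DMEM with 10% charcoal-stripped FBS, eight-point dilution series, 12 h exposure. Caspase-3/7 activation imaged by high content imaging with CellEvent Green reagent; bidirectional fit vs DMSO.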

A short description of assay [19]: CCTE_Harrill_HTTr_Apoptosis_PRF_DMEM_24hr: (Pilot) CCTE's 24-hour Apoptosis Assessment for the High-Throughput Transcriptomics (HTTr) Platform, in MCF-7 cells cultured in phenol red-free DMEM + 10% charcoal-stripped fetal bovine serum, Harrill Lab (AID 2283986). The method, boiled down:
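MCF-7 cells in phenol red-free DMEM with 10% charcoal-stripped FBS, exposed 24 h across an eight-point dilution series. Caspase-3/7 activation imaged with CellEvent Green by high content imaging; bidirectional fitting against DMSO.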

Sequence of Ratio of Nucleoli Translocation and Cytoplasm, AR (gene 367) (P10275 whole entry, looked up): as above

For the molecule `c1cc2ccc3cccc4ccc(c1)c2c34`, the result in assay [1], in [2], in [3], in [4], in assay [5] and in [6] was inactive.

Regarding `CCSC(=O)N(CC)C1CCCCC1`, the results for the AC50 in assay [7], in [10] and in assay [11] were 50 µM (active), 20 µM (active) and 20 µM (active), respectively. Moreover, the molecule was classed as inactive in [8], in [9], in [5], in assay [6] and in assay [12].

`c1ccc(-c2ccccc2)cc1`: the call in assay [1], in [2], in assay [10], in assay [11], in [5] and in assay [6] was inactive. In addition, in assay [12], the outcome was inactive.

For the molecule `CC(C)(c1ccccc1)c1ccc(O)cc1`, the result in assay [13], in assay [14], in assay [15], in assay [16], in assay [17] and in assay [18] was inactive. Further, the result in assay [19], in [9], in [5], in assay [6] and in assay [12] was inactive. Besides, the AC50 – broadly, the concentration at which the activity in the assay is half-maximal – was 19.9 µM (active) in assay [7] and 37.7 µM (active) in assay [8].

As to `CC(C)(O)C(=O)Nc1ccc([N+](=O)[O-])c(C(F)(F)F)c1`, the results for the AC50 in [7] and in [8] were 40.9 µM (active) and 50 µM (active), respectively. Further, the molecule was classed as inactive in assay [9], in [5] and in assay [6].

Turning to `C[C@]12CCC(=O)C=C1CC[C@@H]1[C@@H]2CC[C@@]2(C)[C@H]1CC[C@]2(C)O`, the outcome in assay [7], in assay [8], in assay [9], in assay [5], in assay [6] and in [12] was inactive.

Regarding `COc1ccc(O)c(C(C)(C)C)c1`, the AC50 in assay [7] is 44 µM (active); in assay [10], 3.04 µM (active) and 633 nM (active); in assay [11], 3.03 µM (active) and 679 nM (active). Besides, the outcome in assay [8], in assay [9], in [10], in [11], in [5] and in assay [6] was inactive.

With `C=CC(=O)NCNC(=O)C=C`, the call in [1], in assay [2], in assay [3], in [4], in [5] and in assay [6] was inactive.

Take `CCOC(=O)C(O)(c1ccc(Cl)cc1)c1ccc(Cl)cc1`: the figures for the AC50 in assay [1], in [2] and in assay [4] were 13.3 µM (active), 50 µM (active) and 70.3 µM (active), respectively. For the same molecule, the result in assay [3], in assay [5], in assay [6] and in assay [12] was inactive.

Turning to `C[C@]12CCC(=O)C=C1CC[C@@H]1[C@@H]2CC[C@]2(C)C(=O)CC[C@@H]12`, in [7], the AC50 is 38 µM (active). For the same molecule, the call in assay [8] and in [9] was inactive.

Take `O=C(NC(=O)c1c(F)cccc1F)Nc1cc(Cl)c(OC(F)(F)C(F)F)c(Cl)c1`: the outcome in assay [1], in assay [2], in [3], in [4], in assay [10] and in assay [11] was inactive. In addition, the result in assay [5], in [6] and in assay [12] was inactive.
